Screening results deposited in PubChem BioAssay by The Scripps Research Institute Molecular Screening Center.
Most compounds without a hit are left out; they make up all but 2.5% or so of the library.
KOR antag MB: OPRK1 (human) antagonism, Maybridge screen | OPRK1 cells, antagonist mode, fluorescence readout | inhibition, % at 9 µM | 16,000 tested, 0.4% active; in the data active = inhibition above about 50%
Target sequence (P41145 whole entry, looked up): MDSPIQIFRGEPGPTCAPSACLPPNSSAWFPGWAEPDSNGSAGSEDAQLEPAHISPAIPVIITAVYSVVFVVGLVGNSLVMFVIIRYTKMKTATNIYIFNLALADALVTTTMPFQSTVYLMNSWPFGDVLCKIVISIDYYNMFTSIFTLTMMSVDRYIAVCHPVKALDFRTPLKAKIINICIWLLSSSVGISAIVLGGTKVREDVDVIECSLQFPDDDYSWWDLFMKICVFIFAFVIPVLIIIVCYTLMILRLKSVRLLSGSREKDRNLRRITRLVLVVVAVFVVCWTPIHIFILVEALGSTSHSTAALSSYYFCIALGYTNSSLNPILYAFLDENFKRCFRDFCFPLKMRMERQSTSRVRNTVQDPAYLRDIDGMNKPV
rat GALR2 ag: GALR2 (rat) receptor agonism. AID 833. O08726. activation, % at 10 µM. cell-based GALR2 agonist screen. 16,000 tested, 0.5% active; in the data active = activation above about 15%
TLR4 MyD88 blk: TLR4-MyD88 interaction inhibition; 16,000 tested, 0.06% active; O00206; AID 811; inhibition, % at 10 µM; Cell-based TLR4-MyD88 binding inhibition assay; in the data active = inhibition above about 45%
S1P1 agonist: S1P1 (human) receptor agonism; P21453; AID 1044; activation, % at 4.5 µM; 16,000 tested, 1.5% active; S1P1 agonist cell-based reporter assay; in the data active = activation above about 80%
Numbers stand for hits; . = inactive; / = not tested or not shown.

SMILES | KOR antag MB | rat GALR2 ag | TLR4 MyD88 blk | S1P1 agonist
CSc1ccc(C(F)(F)F)cc1NC=C(C#N)C#N | . | . | . | 89.5
CC(=O)Nc1cc([N+](=O)[O-])ccc1-n1cc(C)c(C(F)(F)F)n1 | . | . | 49.7 | .
O=C1Nc2ccccc2C(=O)C1(O)O | . | . | . | .
N/C(=N\OC(=O)c1ccc(OCC(F)(F)F)nc1)c1cccc(Cl)c1 | . | . | . | 94.7
CCOC(=O)CSc1c(C)[nH]c2ccccc12 | . | . | . | .
N#C/C(=N\Nc1ccc(F)cc1)C(=O)c1ccc(Cl)cc1 | . | . | . | 103.1
Nc1ccc(Oc2ccc(Cl)cc2C2CCCCC2)nc1 | . | . | . | .
CSC(=NCc1cccs1)NC#N | . | . | . | .
N#Cc1cccc(C#N)c1Oc1ccc(N)cc1 | 94.1 | . | . | .
COc1cccc(/C=C(\C#N)c2ccc([N+](=O)[O-])cc2)c1OC | 68.6 | . | . | .
CS(=O)(=O)/C(C#N)=C/c1ccccc1OCc1c(Cl)cccc1Cl | . | 18.2 | . | .
COC(=O)/C(C#N)=C\c1cc([N+](=O)[O-])ccc1N1CCOCC1 | . | . | . | .
N#C/C(=N\O)C(=O)c1ccc(Cl)cc1 | . | . | . | .
Cn1c(SCC(=O)NCc2ccccc2)nnc1-c1ccc2nonc2c1 | . | . | . | .
COc1ccc(OC)c(S(=O)(=O)N2CCOCC2)c1 | . | . | . | .
CC(=O)O/N=C(/N)c1csc([N+](=O)[O-])c1 | . | . | . | .
COc1ccc(C(=O)Nc2ccc(N3CCN(c4ncccc4C(F)(F)F)CC3)nc2)cc1 | . | . | . | 92.9
CCOc1ccc(NC(=O)c2cc(C)n(C)n2)cc1 | . | . | . | 125.7
N#CC1=C(N)C(C#N)(C#N)C2(CCCCC2)C2CCCC=C12 (configuration not stated) | . | . | . | .
COc1cc2c(cc1OC)CC(=O)OC2 | . | . | . | 80.7
Cc1cc(-c2onc(C)c2C(=O)O/N=C(\N)c2cccc(C(F)(F)F)c2)no1 | . | . | . | .
N#C/C(=C\c1ccc(Cl)c(Cl)c1)c1ccc(NC(N)=O)cc1 | . | 135.4 | . | .
O=[N+]([O-])c1ccc(N/N=C2\CCOc3ccc(F)cc32)cc1 | 50.5 | . | . | .
CCOC(=O)c1cnc(C(F)(F)F)nc1Nc1ccccc1Cl | . | . | . | .
COc1ccc([N+](=O)[O-])c(C=C(C#N)C#N)c1OC | . | . | . | .
SMILES | KOR antag MB | rat GALR2 ag | TLR4 MyD88 blk | S1P1 agonist
O=C1c2ccccc2S(=O)(=O)N1CCS(=O)(=O)c1ccc(Cl)cc1Cl | . | . | / | 90.6
O=C(NNC(=S)Nc1cccc(C(F)(F)F)c1)c1cccnc1 | . | . | . | .
Cc1nc2nc(N)[nH]c(=O)c2nc1C | . | . | . | 110.9
Cc1onc(-c2ccccc2)c1CNS(=O)(=O)c1cnn(-c2ccccc2)c1C | 106.3 | . | . | .
O=c1ccc([N+](=O)[O-])cn1C1CCCCO1 (configuration not stated) | . | . | . | 94.5
COc1ccc(CO)cc1OCc1ccccc1 | . | . | . | .
COC(=O)C1=CN2c3ccccc3SC2(C(=O)OC)C(C(=O)OC)=C1C(=O)OC (configuration not stated) | . | . | / | 99.0
CCOC(=O)/C(C#N)=N/Nc1cc(-c2ccccc2)[nH]n1 | . | . | . | .
CCN(c1ccccc1)S(=O)(=O)c1cc([N+](=O)[O-])ccc1N | . | . | . | 99.8
Cc1ccc(-c2cc(Cc3ccncc3)c(=O)[nH]n2)cc1 | . | . | . | .
O=[N+]([O-])c1ccc(N2CCN(c3ccc([N+](=O)[O-])cc3CO)CC2)c(CO)c1 | . | . | . | 82.3
O=C(Nc1ccc([N+](=O)[O-])cc1)Nc1csc(-c2cccnc2)n1 | 51.8 | . | . | .
O=C(Nc1ccc2nccnc2c1)c1cccnc1Oc1ccc(Cl)cc1 | . | . | . | .
Cc1nn(C)c(Sc2ccc(C(F)(F)F)cn2)c1[N+](=O)[O-] | . | . | . | .
CC1C(c2ccccc2)OCCN1C(=O)CCC(=O)N1CCOC(c2ccccc2)C1C (configuration not stated) | . | . | . | .
COC(=O)c1ccccc1-n1cccc1C(=O)OC | . | . | . | .
NC(=NC(=O)c1cccc(C(F)(F)F)c1)c1ccc(C(F)(F)F)cn1 | 58.4 | . | . | .
Cc1nc(C(F)(F)F)ccc1C(=O)N1CCN(c2nc3ccc(Cl)cc3s2)CC1 | . | . | . | 87.9
Cc1nc(-c2noc(-c3ccc(C(F)(F)F)cc3)n2)cs1 | . | . | . | .
O=C1CN(c2ccc(OC(F)(F)F)cc2)C(=O)CN1CC1CC1 | . | 43.5 | . | .
N#CCOc1nc(-c2ccccc2)cc(-c2ccco2)c1C#N | . | 22.4 | . | .
CCOC(=O)c1c(C)nsc1N/N=C(\C#N)C(=O)c1ccc(Cl)cc1 | . | . | . | 113.0
CCOC(=O)c1cc(NC(=O)Nc2cccc(Cl)c2)ccc1Oc1cncc(Cl)c1 | . | . | . | 80.1
O=C(O)c1sccc1S(=O)(=O)Nc1ccccc1N1CCOCC1 | . | . | . | .
COc1cc([N+](=O)[O-])c(OC)cc1SCc1n[nH]c(=S)n1-c1ccc(C)cc1 | 76.4 | . | . | .
SMILES | KOR antag MB | rat GALR2 ag | TLR4 MyD88 blk | S1P1 agonist
Cc1nc(C)c(S(=O)(=O)NCc2c(-c3ccccc3)noc2C)s1 | . | . | . | .
O=C(Nc1ccncc1)c1cc([N+](=O)[O-])ccc1Sc1ccccn1 | . | . | . | .
O=C(c1ccc2c(c1)CCC2)C1CCC1 | . | 46.3 | / | .
O=C(O)c1coc2c1C(=O)CCC2 | . | . | . | .
Cc1[nH]c2ccccc2c1SCc1n[nH]c(=S)n1C | . | 20.1 | . | .
CSC(=NCc1c(N(C)C)cccc1N(C)C)NS(=O)(=O)c1ccccc1 | . | . | . | 94.8
c1ccc2oc(-c3csc(-c4ccc(-c5ccon5)s4)n3)cc2c1 | . | . | . | .
NC(N)=NC1=NC(=O)CS1 | . | . | . | .
COC(=O)c1cc(OC)c(OC)cc1NS(=O)(=O)c1ccc(Cl)cc1 | . | . | / | .
O=C(Nc1nnc(C(F)(F)F)s1)c1ccccc1 | . | . | . | .
N/C(=N\OC(=O)c1cccc(C(F)(F)F)n1)c1cccc(C(F)(F)F)c1 | . | . | . | 90.7
O=C(Nc1ccccc1)Nc1nnc(C(F)(F)F)s1 | . | . | . | 109.5
COc1ccc(S(=O)(=O)N2CCN(c3ccc(C(F)(F)F)cc3[N+](=O)[O-])CC2)cc1OC | . | 79.7 | . | .
COC(=O)c1cccc(NC(=S)Nc2ccccc2C(F)(F)F)c1 | . | . | . | .
NS(=O)(=O)c1cccc(NC(=O)C2COc3ccccc3O2)c1 (configuration not stated) | . | . | . | .
O=C(Nc1ccc(F)cc1)/C(=C/c1cccs1)NC(=O)c1ccccc1 | . | . | . | .
N/C(=N\OC(=O)c1sccc1Cl)c1ccc(Cl)cc1 | . | . | . | .
CCOC(=O)COc1nc(-c2cccs2)cc(-c2ccco2)c1C#N | . | . | . | .
N#Cc1ccc(S(=O)(=O)Nc2cccc3ccccc23)cc1 | . | . | . | .
N#C/C(=C\Nc1cc(C(F)(F)F)cc(C(F)(F)F)c1)S(=O)(=O)Cc1ccc(Cl)cc1 | . | . | . | 100.4
CSC(=NCCSC(C)(C)C)NS(=O)(=O)c1ccccc1 | . | . | . | .
CC1=C(C#N)C(c2ccc(-c3ccc(OC(F)(F)F)cc3)o2)C2=C(CCCC2=O)N1 (configuration not stated) | . | . | . | .
